Assay results: PubChem BioAssay (EPA / NIEHS)
Where “and” joins values, the source holds several entries; their conditions need not be identical. Equal values may be shown once. Inconclusive results are not listed. Where a structure was tested more than once in an assay, its records may differ in their call. Calls of active or inactive are those of the source. The calls were made as follows: active = hit-call score of the fitted dose curve at least 0.9, where 1 is the maximum; inconclusive = response in the unintended direction; inactive = score below 0.9.

assay: CCTE_Shafer_MEA_dev_LDH: CCTE's Lactate Dehydrogenase Assay for Cytotoxicity in the Neural Network Formation Assay, Shafer Lab (AID 2284068);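 also: exposure for twelve days from plating with re-dosing on DIV 5 and 9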
Procedure: CCTE_Shafer_MEA_dev assay is conducted using Axion Biosystems 48 well microelectrode array (MEA) plates and Maestro recording system. Each well of the MEA plate contains a grid of 16 microelectrodes embedded in the culture surface. Electrically active cells, such as neurons, can be cultured over the electrodes, and electrical activity in these cells can be recorded extracellularly. The spontaneous firing of neurons is captured from each electrode on a microsecond timescale providing both temporally and spatially precise data. […] The CCTE_Shafer_MEA_dev assay uses primary cultures of rat cortical neurons. Recordings are made on days post-plating 5, 7, 9 and 12. As these cultures mature over time, neural networks develop functional activity and form cohesive networks in which electrical activity can be highly coordinated. CCTE_Shafer_MEA_dev_LDH is 1 of 19 assay components of the CCTE_Shafer_MEA_dev assay. It measures the lactate dehydrogenase enzyme activity using spectrophotometry.Data from the assay component CCTE_Shafer_MEA_dev_LDH was analyzed into 1 assay endpoint. This assay endpoint, CCTE_Shafer_MEA_dev_LDH, was analyzed in the positive analysis fitting direction relative to DMSO as the negative control and baseline of activity. Using a type of viability reporter, loss-of-signal activity can be used to understand cell viability.
On the day prior to culture, each well was coated thoroughly with 150 uL of 0.05% polyethyleneimine (PEI, Sigma Cat P3143) in 50 mM HEPES (Sigma Cat H7523) at a pH of 8. The plate was incubated at 37C for one hour. PEI was rinsed out with 500 uL of sterile water three times. Plates were stored at 4C until the day of culture. This culture was plated at a seeding density of 1.5 x 10^5 cells/well on a 48-well MEA plate, prepared as described above. Cells were administered via a 25 uL media/laminin ([…]; Sigma Cat L2020-1MG) drop directly onto the microelectrode array, as adding the cells with the laminin results in better attachment than pre-coating with laminin. After 2 hours, an additional 475 uL of cortical media was added and the cells returned to the incubator. Exposure starts at day 0 of plating and is continued over twelve days of network development until the experiment is terminated. Cells are fed with fresh medium on DIV 5 and 9, following the recordings on those days. The entire volume of media in the well is exchanged and any vehicle or compound treatment is renewed. Complete details are found in OP-NHEERL/ISTD/SBB/TJS/2015-03-r0 (available on request, email shafer.tim@epa.gov). Measurement of the electrical activity is non-invasive, and recordings can be made from the same plate over multiple different days of the culture. In cortical neurons, this allows for the measurement of extracellular action potentials over the period during which networks form in the MEA plate.

Compound | AC50 | outcome
CCCSP(=O)(OCC)SCCC | 15.7 µM (active) and 15.4 µM (active) | –
CCOP(=S)(OCC)OC(Cl)C(Cl)(Cl)Cl (stereo unspecified) | 31 µM (active) and 21.4 µM (active) | –
CCOP(=S)(OCC)Oc1cc(C)nc(C(C)C)n1 | 50 µM (active) | –
CCOP(=S)(OCC)Oc1ccc2c(C)c(Cl)c(=O)oc2c1 | 76.4 µM (active) | –
CCCSP(=O)(OCC)Oc1ccc(Br)cc1Cl (stereo unspecified) | 1.79 µM (active) | –
COP(=O)(NC(C)=O)SC (stereo unspecified) | – | inactive
CCOP(=O)(NC(C)C)Oc1ccc(SC)c(C)c1 (stereo unspecified) | 51 µM (active) | inactive
CC1=NNC(=O)N(/N=C/c2cccnc2)C1 | – | inactive
C[Si](Cn1cncn1)(c1ccc(F)cc1)c1ccc(F)cc1 | 22.5 µM (active) | –
CON=C(C(=O)OC)c1ccccc1CON=C(C)c1cccc(C(F)(F)F)c1 | 326 nM (active) and 299 nM (active) | –
CC(C)[C@H](C(=O)O[C@H](C#N)c1cccc(Oc2ccccc2)c1)c1ccc(Cl)cc1 | – | inactive
CC[C@H](C)[C@H]1O[C@]2(C=C[C@@H]1C)C[C@@H]1C[C@@H](C/C=C(\C)[C@@H](O[C@H]3C[C@H](OC)[C@@H](O[C@H]4C[C@H](OC)[C@@H](NC)[C@H](C)O4)[C@H](C)O3)[C@@H](C)/C=C/C=C3\CO[C@@H]4[C@H](O)C(C)=C[C@@H](C(=O)O1)[C@]34O)O2 | 145 nM (active) and 0.883 nM (active) | –
CN1COCN(Cc2cnc(Cl)s2)C1=N[N+](=O)[O-] | – | inactive
CCOP(=S)(OCC)Oc1ccc([N+](=O)[O-])cc1 | – | inactive
COP(=O)(OC)C(O)C(Cl)(Cl)Cl (stereo unspecified) | 3.52 µM (active) and 1.47 µM (active) | –
CN(C)[C@@H]1C(=O)C(C(N)=O)=C(O)[C@@]2(O)C(=O)C3=C(O)c4c(O)cccc4[C@@](C)(O)[C@H]3[C@H](O)[C@@H]12 | 77.7 µM (active) | –
CSC1=N[C@@](C)(c2ccccc2)C(=O)N1Nc1ccccc1 | 15 µM (active) | –
S=C1NCCN1 | – | inactive
CCOP(=S)(OCC)SCCSCC | – | inactive
CCOP(=O)(OCC)Oc1cc(C)nc(C(C)C)n1 | – | inactive
CCCCSP(=O)(SCCCC)SCCCC | 27.3 µM (active) and 49.9 µM (active) | –
COP(=O)(OC)OC(Br)C(Cl)(Cl)Br (stereo unspecified) | 6.64 µM (active) and 17.1 µM (active) | –
CCOC(=O)CC(SP(=O)(OC)OC)C(=O)OCC (stereo unspecified) | – | inactive
CC(C)=CC1C(C(=O)OCN2C(=O)C3=C(CCCC3)C2=O)C1(C)C (stereo unspecified) | 10 µM (active) | –
CCOP(=O)(SC(C)CC)N1CCSC1=O (stereo unspecified) | 50 µM (active) | –
CCOP(=S)(Oc1cnc(C(C)(C)C)nc1)OC(C)C (stereo unspecified) | 77.4 µM (active) and 20.6 µM (active) | –
CC(C)N(C(=O)SCC(Cl)=C(Cl)Cl)C(C)C | 10.7 µM (active) | –
O=[N+]([O-])c1cc(C(F)(F)F)c(Cl)c([N+](=O)[O-])c1Nc1ncc(C(F)(F)F)cc1Cl | 0.871 µM (active) | –
C=C(C)[C@H]1Cc2c(ccc3c2O[C@@H]2COc4cc(OC)c(OC)cc4[C@@H]2C3=O)O1 | 16.4 nM (active) and 15.4 nM (active) | –
CC(Oc1cccc(Cl)c1)C(=O)O (stereo unspecified) | – | inactive
